Reference: PubChem BioAssay AID1159580 (chemical genetic matrix, 2015)
Hit rate of the full screen: of about 5,500 compounds, about 2,000 (36%) were called active. About 18% were inconclusive and are not listed. Rule as the data show it: active = normalized growth mostly below about 0.91 (no sharp cut-off); inconclusive = no clear call, values can overlap the other calls; inactive = mostly above about 0.92. The list shows a part of the results.

Test: chemical genetic growth profiling, strain panel (AID 1159580);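 also: tested at 20 µM; growth read once vehicle control cultures reached saturation at 30 °C; 1 = growth at the plate median or of vehicle wells; lower values mean less growth of the strain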
Conditions: S. cerevisiae deletion strains, growth OD

Measured: normalized growth

C[Se]C[C@H](N)C(=O)O
inactive: locus YAL013W, strain DEP1, active compounds read low 0.981 | locus YAL040C, strain CLN3, active compounds read low 1.05 | locus YCL061C, strain MRC1 (second series), active compounds read low 0.983 | locus YDR150W, strain NUM1, active compounds read low 1 | locus YDR363W, strain ESC2, active compounds read low 0.949 | locus YER002W, strain NOP16, active compounds read low 0.984 | locus YNL175C, strain NOP13, active compounds read low 0.953 | locus YNL197C, strain WHI3, active compounds read low 0.981 | locus YNL224C, strain SQS1, active compounds read low 0.97 | locus YNL322C, strain KRE1, active compounds read low 0.981 | locus YOR083W, strain WHI5 (second series), active compounds read low 0.984 | locus YPL241C, strain CIN2, active compounds read low 0.983
